# PubChem BioAssay (NCI)
# This is part of a sample that, as a whole, favours compounds with a hit. Of some 79,000 tested, about 15% had one in any assay. A number with no mark means an inactive call. Activity calls are given as the source filed them. Rule as the data show it: active = growth inhibition above about 70%; inactive = the rest.
# Assays:
# [1] = NCI Yeast Anticancer Drug Screen. Data for the rad52 strain (AID 147);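 also: 0% = growth of vehicle-treated control cultures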; conditions: S. cerevisiae rad52 mutant growth inhibition, active compounds read high
# Procedure, shortened: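 Read-out: growth inhibition versus vehicle-treated controls. Cells were a DNA repair-deficient yeast strain treated with compounds.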
# [2] = NCI Yeast Anticancer Drug Screen. Data for the wt1 strain (AID 149);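 also: 0% = growth of vehicle-treated wt1 cultures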; conditions: S. cerevisiae wt1 strain (SPY 50644) growth inhibition, active compounds read high
# Procedure, shortened: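 Vehicle-normalised growth inhibition; strain wt1; compound exposure.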
# [3] = NCI Yeast Anticancer Drug Screen. Data for the rad50EPP+ strain (AID 151);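 also: 0% = growth of vehicle-treated control cultures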; conditions: S. cerevisiae rad50 mutant strain, active compounds read high
# Procedure, shortened: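 Growth inhibition read against vehicle controls in rad50EPP+ yeast, a strain altered in DNA damage repair, after compound exposure.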
# [4] = NCI Yeast Anticancer Drug Screen. Data for the mgt1 strain (AID 153); conditions: S. cerevisiae mgt1 mutant growth inhibition, active compounds read high
# Procedure, shortened: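 mgt1 yeast grown with test compound; read-out is growth inhibition versus vehicle-treated cultures.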
# [5] = NCI Yeast Anticancer Drug Screen. Data for the rad50 strain (AID 155);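 also: 0% = growth of vehicle-only cultures of the same strain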; conditions: S. cerevisiae rad50 strain growth inhibition, active compounds read high
# Procedure, shortened: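 A DNA repair-deficient yeast mutant serves as the test organism; compound-induced growth inhibition is calculated against vehicle-treated cells.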
# [6] = NCI Yeast Anticancer Drug Screen. Data for the mec2-1 strain (AID 157); conditions: S. cerevisiae mec2-1 strain, active compounds read high
# Procedure, shortened: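 Yeast mec2-1 mutant treated with compound. Readout: growth inhibition vs vehicle controls.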
# [7] = NCI Yeast Anticancer Drug Screen. Data for the rad14 strain (AID 159);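 also: 0% = growth of vehicle-treated control cultures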; conditions: S. cerevisiae rad14 strain growth inhibition, active compounds read high
# Procedure, shortened: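 Vehicle-treated cultures served as the baseline for growth inhibition of a DNA repair-mutant yeast strain exposed to each compound.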
# [8] = NCI Yeast Anticancer Drug Screen. Data for the sgs1 mgt1 strain (AID 161);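 also: 0% = growth of cultures given vehicle only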; conditions: S. cerevisiae sgs1 mgt1 strain, active compounds read high
# Procedure, shortened: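 Test agents were incubated with a DNA-repair-mutant yeast strain. Growth was then read and compared against vehicle-treated controls.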
# [9] = NCI Yeast Anticancer Drug Screen. Data for the CLN2oe strain (AID 163);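 also: 0% = growth of vehicle-only control cultures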; conditions: S. cerevisiae CLN2oe strain, active compounds read high
# Procedure, shortened: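 Read-out: yeast growth inhibition, expressed relative to vehicle-only controls. The strain bears an engineered cell-cycle alteration.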
# [10] = NCI Yeast Anticancer Drug Screen. Data for the cln2 rad14 strain (AID 165);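 also: 0% = growth equal to vehicle treated cultures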; conditions: S. cerevisiae cln2 rad14 strain, active compounds read high
# Procedure, shortened: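 cln2 rad14 yeast strain; compound exposure; growth inhibition read vs vehicle controls.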
# [11] = NCI Yeast Anticancer Drug Screen. Data for the bub3 strain (AID 167); conditions: S. cerevisiae bub3 mutant strain, active compounds read high
# Procedure, shortened: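 Inhibition values come from growth of compound-treated mutant yeast normalised to vehicle-treated controls.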
# [12] = NCI Yeast Anticancer Drug Screen. Data for the wt2 strain (AID 169);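 also: 0% = growth of vehicle-treated yeast cultures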; conditions: S. cerevisiae wt2 strain growth inhibition, active compounds read high
# Procedure, shortened: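 Read-out: growth inhibition versus vehicle-treated control cultures after compound exposure of the yeast strain.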
# [13] = NCI Yeast Anticancer Drug Screen. Data for the mlh1 strain (AID 171);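 also: 0% = growth of vehicle-treated control cultures of the same strain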; conditions: S. cerevisiae mlh1 strain growth inhibition, active compounds read high
# Procedure, shortened: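 Read-out: growth inhibition versus vehicle controls. Strain: engineered yeast with a defined DNA repair or cell cycle defect, compound-treated.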
# [14] = NCI Yeast Anticancer Drug Screen. Data for the sgs1 strain (AID 173);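 also: 0% = growth of vehicle-only control cultures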; conditions: S. cerevisiae sgs1 mutant, active compounds read high
# Procedure, shortened: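 Read-out: yeast growth inhibition relative to vehicle controls, following compound exposure of a strain with a defined DNA repair/cell cycle alteration.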
# [15] = NCI Yeast Anticancer Drug Screen. Data for the rad18 strain (AID 177); conditions: S. cerevisiae rad18 mutant growth inhibition, active compounds read high
# Procedure, shortened: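 Readout: growth inhibition vs vehicle controls. Cells: genetically altered yeast strain, DNA repair defect.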
# [16] = NCI Yeast Anticancer Drug Screen. Data for the mlh1 rad18 strain (AID 175); conditions: S. cerevisiae mlh1 rad18 strain growth inhibition, active compounds read high
# Procedure, shortened: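 Yeast w/ defined DNA-repair lesions; compound exposure; growth vs vehicle controls → % inhibition.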
# [17] = at 5.0 µM (retest, dose inferred, filed as 0.5)
# [18] = at 50.0 µM (retest, dose inferred, filed as 5.0)
smiles,measurement,setting,value
O=C(c1ccc([N+](=O)[O-])cc1)C1N=NCC1c1ccccc1 (stereo not drawn),growth inhibition,[1]; at 1.2 µM,2%
same,growth inhibition,[1]; at 3.7 µM,5%
same,growth inhibition,[1]; at 11.0 µM,6%
same,growth inhibition,[1]; at 33.0 µM,7%
same,growth inhibition,[1]; at 100.0 µM,45%
same,growth inhibition,[2]; at 1.2 µM,2%
same,growth inhibition,[2]; at 3.7 µM,1%
same,growth inhibition,[2]; at 11.0 µM,4%
same,growth inhibition,[2]; at 33.0 µM,1%
same,growth inhibition,[2]; at 100.0 µM,9%
same,growth inhibition,[3]; at 1.2 µM,-2%
same,growth inhibition,[3]; at 3.7 µM,-3%
same,growth inhibition,[3]; at 11.0 µM,-2%
same,growth inhibition,[3]; at 33.0 µM,9%
same,growth inhibition,[3]; at 100.0 µM,37%
same,growth inhibition,[4]; at 1.2 µM,-4%
same,growth inhibition,[4]; at 3.7 µM,-2%
same,growth inhibition,[4]; at 11.0 µM,0%
same,growth inhibition,[4]; at 33.0 µM,19%
same,growth inhibition,[4]; at 100.0 µM,62%
same,growth inhibition,[5]; at 1.2 µM,4%
same,growth inhibition,[5]; at 3.7 µM,4%
same,growth inhibition,[5]; [17],13%
same,growth inhibition,[5]; at 11.0 µM,5%
same,growth inhibition,[5]; at 33.0 µM,7%
same,growth inhibition,[5]; [18],11%
same,growth inhibition,[5]; at 50.0 µM,31%
same,growth inhibition,[5]; at 100.0 µM,34%
same,growth inhibition,[6]; at 1.2 µM,-2%
same,growth inhibition,[6]; at 3.7 µM,1%
same,growth inhibition,[6]; [17],0%
same,growth inhibition,[6]; at 11.0 µM,1%
same,growth inhibition,[6]; at 33.0 µM,1%
same,growth inhibition,[6]; [18],22%
same,growth inhibition,[6]; at 50.0 µM,20.8%
same,growth inhibition,[6]; at 100.0 µM,45%
same,growth inhibition,[7]; at 1.2 µM,1%
same,growth inhibition,[7]; at 3.7 µM,2%
same,growth inhibition,[7]; at 11.0 µM,6%
same,growth inhibition,[7]; at 33.0 µM,13%
same,growth inhibition,[7]; at 100.0 µM,51%
same,growth inhibition,[8]; [17],3%
same,growth inhibition,[8]; [18],27%
same,growth inhibition,[8]; at 50.0 µM,59%
same,growth inhibition,[9]; at 1.2 µM,0%
same,growth inhibition,[9]; at 3.7 µM,2%
same,growth inhibition,[9]; at 11.0 µM,4%
same,growth inhibition,[9]; at 33.0 µM,9%
same,growth inhibition,[9]; at 100.0 µM,54%
same,growth inhibition,[10]; [17],5%
same,growth inhibition,[10]; [18],27%
same,growth inhibition,[10]; at 50.0 µM,55.6%
same,growth inhibition,[11]; at 1.2 µM,0%
same,growth inhibition,[11]; at 3.7 µM,-3%
same,growth inhibition,[11]; [17],-3%
same,growth inhibition,[11]; at 11.0 µM,2%
same,growth inhibition,[11]; at 33.0 µM,11%
same,growth inhibition,[11]; [18],30%
same,growth inhibition,[11]; at 50.0 µM,71.8% (active)
same,growth inhibition,[11]; at 100.0 µM,75% (active)
same,growth inhibition,[12]; at 1.2 µM,0%
same,growth inhibition,[12]; at 3.7 µM,-1%
same,growth inhibition,[12]; at 11.0 µM,1%
same,growth inhibition,[12]; at 33.0 µM,4%
same,growth inhibition,[12]; at 100.0 µM,64%
same,growth inhibition,[13]; at 1.2 µM,-1%
same,growth inhibition,[13]; at 3.7 µM,0%
same,growth inhibition,[13]; at 11.0 µM,3%
same,growth inhibition,[13]; at 33.0 µM,5%
same,growth inhibition,[13]; at 100.0 µM,64%
same,growth inhibition,[14]; at 1.2 µM,0%
same,growth inhibition,[14]; at 3.7 µM,1%
same,growth inhibition,[14]; at 11.0 µM,3%
same,growth inhibition,[14]; at 33.0 µM,13%
same,growth inhibition,[14]; at 100.0 µM,78% (active)
same,growth inhibition,[15]; at 1.2 µM,2%
same,growth inhibition,[15]; at 3.7 µM,0%
same,growth inhibition,[15]; at 11.0 µM,7%
same,growth inhibition,[15]; at 33.0 µM,1%
same,growth inhibition,[15]; at 100.0 µM,40%
CCCCCCCCCCCCNC(C)=O,growth inhibition,[1]; at 1.2 µM,-5%
same,growth inhibition,[1]; at 3.7 µM,-7%
same,growth inhibition,[1]; at 11.0 µM,-8%
same,growth inhibition,[1]; at 33.0 µM,-12%
same,growth inhibition,[1]; at 100.0 µM,54%
same,growth inhibition,[2]; at 1.2 µM,-6%
same,growth inhibition,[2]; at 3.7 µM,-6%
same,growth inhibition,[2]; at 11.0 µM,-8%
same,growth inhibition,[2]; at 33.0 µM,-7%
same,growth inhibition,[2]; at 100.0 µM,9%
same,growth inhibition,[3]; at 1.2 µM,-2%
same,growth inhibition,[3]; at 3.7 µM,1%
same,growth inhibition,[3]; at 11.0 µM,7%
same,growth inhibition,[3]; at 33.0 µM,14%
same,growth inhibition,[3]; at 100.0 µM,26%
same,growth inhibition,[4]; at 1.2 µM,-2%
same,growth inhibition,[4]; at 3.7 µM,-6%
same,growth inhibition,[4]; at 11.0 µM,-5%
same,growth inhibition,[4]; at 33.0 µM,-14%
same,growth inhibition,[4]; at 100.0 µM,14%
same,growth inhibition,[5]; at 1.2 µM,-10%
same,growth inhibition,[5]; at 3.7 µM,-8%
same,growth inhibition,[5]; [17],-165%
same,growth inhibition,[5]; at 11.0 µM,2%
same,growth inhibition,[5]; at 33.0 µM,3%
same,growth inhibition,[5]; [18],93% (active)
same,growth inhibition,[5]; at 50.0 µM,81.3% (active)
same,growth inhibition,[5]; at 100.0 µM,90% (active)
same,growth inhibition,[6]; at 1.2 µM,2%
same,growth inhibition,[6]; at 3.7 µM,-3%
same,growth inhibition,[6]; [17],-47%
same,growth inhibition,[6]; at 11.0 µM,8%
same,growth inhibition,[6]; at 33.0 µM,3%
same,growth inhibition,[6]; [18],78% (active)
same,growth inhibition,[6]; at 50.0 µM,83% (active)
same,growth inhibition,[6]; at 100.0 µM,3%
same,growth inhibition,[7]; at 1.2 µM,-3%
same,growth inhibition,[7]; at 3.7 µM,0%
same,growth inhibition,[7]; at 11.0 µM,-2%
same,growth inhibition,[7]; at 33.0 µM,1%
same,growth inhibition,[7]; at 100.0 µM,40%
same,growth inhibition,[8]; [17],-63%
same,growth inhibition,[8]; [18],88% (active)
same,growth inhibition,[8]; at 50.0 µM,81% (active)
same,growth inhibition,[9]; at 1.2 µM,-1%
same,growth inhibition,[9]; at 3.7 µM,-1%
same,growth inhibition,[9]; at 11.0 µM,0%
same,growth inhibition,[9]; at 33.0 µM,-4%
same,growth inhibition,[9]; at 100.0 µM,-2%
same,growth inhibition,[10]; [17],-61%
same,growth inhibition,[10]; [18],-2%
same,growth inhibition,[10]; at 50.0 µM,15.3%
same,growth inhibition,[11]; at 1.2 µM,-9%
same,growth inhibition,[11]; at 3.7 µM,-3%
same,growth inhibition,[11]; [17],-62%
same,growth inhibition,[11]; at 11.0 µM,-2%
same,growth inhibition,[11]; at 33.0 µM,-1%
same,growth inhibition,[11]; [18],91% (active)
same,growth inhibition,[11]; at 50.0 µM,80% (active)
same,growth inhibition,[11]; at 100.0 µM,13%
same,growth inhibition,[12]; at 1.2 µM,-2%
same,growth inhibition,[12]; at 3.7 µM,-1%
same,growth inhibition,[12]; at 11.0 µM,-3%
same,growth inhibition,[12]; at 33.0 µM,-7%
same,growth inhibition,[12]; at 100.0 µM,24%
same,growth inhibition,[13]; at 1.2 µM,6%
same,growth inhibition,[13]; at 3.7 µM,-8%
same,growth inhibition,[13]; at 11.0 µM,-4%
same,growth inhibition,[13]; at 33.0 µM,-6%
same,growth inhibition,[13]; at 100.0 µM,72% (active)
same,growth inhibition,[14]; at 1.2 µM,-2%
same,growth inhibition,[14]; at 3.7 µM,-3%
same,growth inhibition,[14]; at 11.0 µM,-3%
same,growth inhibition,[14]; at 33.0 µM,-4%
same,growth inhibition,[14]; at 100.0 µM,43%
same,growth inhibition,[16]; [17],-116%
same,growth inhibition,[16]; [18],94% (active)
same,growth inhibition,[16]; at 50.0 µM,91.8% (active)
same,growth inhibition,[15]; at 1.2 µM,-4%
same,growth inhibition,[15]; at 3.7 µM,-4%
same,growth inhibition,[15]; at 11.0 µM,-2%
same,growth inhibition,[15]; at 33.0 µM,-3%
same,growth inhibition,[15]; at 100.0 µM,61%
